# Compounds with a hit are over-represented: about 10% of the library has one in this group of screens.
# 3T3 cytotox: NIH 3T3 cell cytotoxicity; Potency, µM (series often up to 96.7 µM), for the others: top-dose activity change, negative = cytotoxicity, most hits filed as inhibitors; NIH 3T3 viability, CellTiter-Glo ATP luminescence, 48-72 h; AID 1345082; 94,000 compounds, 4.3% hits; also: % is scaled to controls: 0 for no effect and ±100 for the full control effect; nearly all actives have a fitted effect of over 55% in size
#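 Cytotoxicity is measured as loss of cellular ATP: NIH 3T3 cells (400/well) are exposed to compound for 48 or 72 hr at 37 °C, then CellTiter-Glo luminescence is imaged after 10 min at room temperature.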
# GPT2 inhibitor: GPT2 alanine aminotransferase inhibition. Q8TD30. Recombinant GPT2, coupled pyruvate oxidase/HRP Amplex Red fluorescence. Potency, µM (series often up to 57.7 µM), for inactives: at the top dose activity change, negative = inhibition, hits mostly inhibitors. 100,000 compounds, 0.25% hits. AID 1671188; also: % is scaled to controls: 0 for no effect and ±100 for the full control effect; nearly all actives have a fitted effect of over 60% in size
#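 Fluorescence read-out: pyruvate from GPT2 turnover coupled to pyruvate oxidase, HRP and Amplex Red (0.2mM ThPP, 0.2U/mL PO and HRP, 50uM Amplex final). Substrates 250uM a-KG, 2mM L-alanine; enzyme 10ng/uL; 30 min RT.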
# FLuc inh-1: blocks purified firefly luciferase enzyme activity | P08659 | purified P. pyralis luciferase, luminescence, biochemical | Potency, µM (top dose mostly 115 µM), hits mostly inhibitors | 76,000 compounds, 2.5% hits; also: % is scaled to controls: 0 for no effect and ±100 for the full control effect; nearly all actives have a fitted effect of over 65% in size
# Target sequence (P08659 whole entry, looked up): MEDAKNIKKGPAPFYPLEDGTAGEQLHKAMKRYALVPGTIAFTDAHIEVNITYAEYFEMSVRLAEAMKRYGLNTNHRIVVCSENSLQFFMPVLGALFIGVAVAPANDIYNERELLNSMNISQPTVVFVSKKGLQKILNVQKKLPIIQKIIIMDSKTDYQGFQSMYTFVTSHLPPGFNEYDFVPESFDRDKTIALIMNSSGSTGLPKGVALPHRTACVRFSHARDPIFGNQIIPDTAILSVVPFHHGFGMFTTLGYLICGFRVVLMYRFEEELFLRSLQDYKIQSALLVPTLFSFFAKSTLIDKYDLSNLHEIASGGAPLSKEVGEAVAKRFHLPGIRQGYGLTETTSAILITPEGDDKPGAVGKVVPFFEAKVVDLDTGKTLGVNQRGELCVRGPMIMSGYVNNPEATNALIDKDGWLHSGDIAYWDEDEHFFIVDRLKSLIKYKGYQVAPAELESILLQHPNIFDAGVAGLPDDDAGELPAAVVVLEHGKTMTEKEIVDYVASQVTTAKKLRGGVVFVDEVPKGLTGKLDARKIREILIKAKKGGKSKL
#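 Luminescence read by CCD imager after adding enzyme (10nM final) to wells holding compound, titrated in qHTS. Substrates 10uM each D-luciferin and ATP; buffer 50mM Tris acetate pH 7.5, 10mM Mg acetate, Tween-20, BSA.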
# NPR1 antag: blocks ANP-stimulated signaling of human Npr1 receptor; P16066; HEK293 hNpr1 GloSensor cGMP, ANP-stimulated luminescence; Potency, µM (series often up to 46.3 µM), for inactives: at the highest dose activity change, negative = inhibition, actives largely listed as inhibitors; 76,000 compounds, 1.6% hits; calls by dose curve; also: % is scaled to controls: 0 for no effect and ±100 for the full control effect; nearly all actives have a fitted effect of over 60% in size
#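 Compound pre-incubated 30 min at room temperature on GloSensor-loaded HEK293 cells stably carrying hNpr1 and the pGS-40F cGMP biosensor. Stimulation uses hNppA at 0.1 nM final; luminescence is taken at baseline and 20 min post-agonist.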
# HEK293 tox: kills HEK 293 cells; HEK 293 viability, ATP luminescence (CellTiter-Glo), 48-72 h; AID 1345083; Potency, µM (highest dose often 115 µM), for the others: at the highest dose activity change, negative = cytotoxicity, actives largely listed as inhibitors; 94,000 compounds, 6.6% hits; also: % is scaled to controls: 0 for no effect and ±100 for the full control effect; nearly all actives have a fitted effect of over 60% in size
#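 Pintool-delivered compounds were incubated with HEK 293 cells (250 cells/well) at 37 degree Celsius for 48 or 72 hr. ATP-dependent luminescence (CellTiter-Glo) then reported remaining viable cells.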
# FLuc SDR no ATP: firefly luciferase binding stabilization, ATP absent; AID 1963318; Potency, µM (titrated, usually from 32.7 µM), for inactives: at the top dose activation (signal gain), hits mostly activators; 1,300 compounds, 7.8% hits; Purified FLuc-C-HiBiT, Nano-Glo HiBiT luminescence, no ATP; shares compounds with FLuc inh-1; also: nearly all actives have a fitted effect of over 55% in size
# FLuc SDR ATP: firefly luciferase binding stabilization, ATP added | shares compounds with FLuc inh-1 | purified FLuc-C-HiBiT + ATP, HiBiT complementation luminescence | Potency, µM (doses to about 32.7 µM), for the others: at the top dose activation (gain of signal), most hits filed as activators | 1,300 compounds, 8.7% hits | AID 1963319;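 also: signal reports ligand binding via conformational change of the enzyme rather than luciferase catalysis; % of control where 0% means no effect; nearly all actives have a fitted effect of over 55% in size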
# FLuc inh-2: firefly luciferase enzyme inhibition | Potency, µM (series often up to 32.7 µM), for inactives: at the highest dose activity change, negative = inhibition, most hits filed as inhibitors | shares compounds with FLuc inh-1 | AID 1963320 | purified FLuc-C-HiBiT enzyme, luciferin luminescence | 1,300 compounds, 42% hits; also: % is scaled to controls: 0 for no effect and ±100 for the full control effect; nearly all actives have a fitted effect of over 70% in size
# * marks the source's active call; other numbers are inactive results; i = inactive; ? = inconclusive; . = not tested or not shown; [ ] = remark or other dose. Unless noted, calls follow the shape of the dose curve; as a rule, active = well fitted curve in the direction sought with a large enough effect; inconclusive = small, poorly fitted or top-dose-only effect, or another doubt; inactive = no such curve, though single readings can be large; an effect the other way counts as inactive or inconclusive. Potency is read from the fitted curve at half-maximal effect.
SMILES,3T3 cytotox,GPT2 inhibitor,FLuc inh-1,NPR1 antag,HEK293 tox,FLuc SDR no ATP,FLuc SDR ATP,FLuc inh-2
Cc1ccccc1-c1noc(-c2nc(-c3ccncc3)no2)n1,3%,-4%,i,-1%,-6%,.,.,.
Cc1cc(C)cc(C(=O)NCCn2ccn3nc(-c4ccc(C)cc4C)cc3c2=O)c1,?,i,2.8µM*,-22%,?,22%,14%,7µM*
COc1cc(C)ccc1OCc1cc(C(=O)NCc2n[nH]c3c2CCC3)no1,?,?,11µM*,0%,?,17%,14%,?
CN(C)C(=O)c1cccc2c1CCN2C(=O)Nc1ccc(F)cc1,-19%,1%,13µM*,-1%,-5%,15%,6.2µM*,3.9µM*
O=C(c1cnn2c1CCCC2)N1CCC(c2[nH]ncc2-c2ccccc2)CC1,?,-2%,i,-24%,?,.,.,.
c1ccc(-c2noc(-c3nc(C4CC4)no3)n2)cc1,-6%,i,2.5µM*,?,?,17%,19%,?
O=C(Nc1cccc(-c2ccc(N3CCOCC3)nn2)c1)Nc1cccc(C(F)(F)F)c1,?,?,1.8µM*,11µM*,28µM*,?,18%,5µM*
Cc1ccc(-c2nc(-c3ccccc3)no2)c(Cl)c1,.,.,.,.,.,3.9µM*,3.5µM*,0.2µM*
Cc1ccc(C(=O)N2CCC3(CC2)COc2ccccc2NC3=O)cc1,-3%,i,i,0%,?,.,.,.
O=C(COc1ccc(Cl)cc1)Nc1ccc(-c2nc3ccccc3s2)c(O)c1,.,.,.,.,.,15%,11%,1%
Cc1ccc(NC(=O)Nc2ccc(C)n(CC(=O)NC(C)(C)C)c2=O)cc1,-18%,0%,4µM*,0%,?,?,?,3.9µM*
COc1ccc(NC(=O)N2CCc3c(C(=O)NCCCN4CCCC4=O)cccc32)cc1,-29%,0%,0.5µM*,11µM*,?,?,0.35µM*,0.25µM*
COc1ccc(-c2noc(Nc3cc(OC)cc(OC)c3)n2)cc1,?,5%,?,-17%,?,.,.,.
O=C(NCc1ccc(C(F)(F)F)cc1)c1nc2cccnc2n(C2CC2)c1=O,?,-5%,.,.,?,.,.,.
COc1cccc(C(=O)Nc2ccc3nc(SCC(=O)N4CCOCC4)sc3c2)c1,.,.,.,.,.,?,21%,9.9µM*
CN1CCOc2nc(-c3ccc(Oc4ccccc4)cc3)ncc2C1=O,?,-9%[88.5 µM],4.5µM*,25µM*,?,21%[49.3 µM],19%[49.3 µM],?
Cc1ccccc1NC(=O)c1ccc2c(c1)OCCN(CCC(F)(F)F)C2,?,i,i,-1%[70.6 µM],?,.,.,.
Cc1cccc(N2Cc3c(NCCCO)ncnc3N(C)CC2=O)c1,-27%,i,.,.,-2%,.,.,.
COc1ccc(-c2noc([C@@H]3C[C@H](NCc4ccccn4)CN3C)n2)cc1,?,-20%[88.5 µM],13µM*,?,100µM*,18%[49.3 µM],15%[49.3 µM],?
O=C(NC1CCCc2c1[nH]c1ccc(F)cc21)c1ccncc1 (centres undefined),?,?,i,-19%,?,.,.,.
Cc1ccc(C(=O)Nc2onc3c2CCCC3)cc1,.,.,.,.,.,?,3.9µM*,0.99µM*
CCOc1cccc(NC(=O)CSc2ncc(-c3ccccc3)[nH]2)c1,.,.,.,.,.,21%,14%,-16%
O=C(NCCc1cccnc1)c1cccc2c1CCN2C(=O)Nc1ccc(F)cc1,-28%,i,0.4µM*,11µM*,45µM*,23%,0.35µM*,0.22µM*
Cc1cc(F)ccc1NC(=O)c1csc2c1CCC(C)C2 (centres undefined),.,.,.,.,.,26%,20%,?
Clc1cccc(CN2CC[C@H](c3nc4ccccc4s3)C2)c1,?,-5%[88.5 µM],50µM*,3%[70.6 µM],100µM*,.,.,.
SMILES,3T3 cytotox,GPT2 inhibitor,FLuc inh-1,NPR1 antag,HEK293 tox,FLuc SDR no ATP,FLuc SDR ATP,FLuc inh-2
CN1CCN(C(=O)C2CCc3nnc(-c4cccc(C(F)(F)F)c4)n32)CC1 (centres undefined),-19%,-8%,.,.,-10%,.,.,.
O=C(Cc1ccccn1)N1CCC2(CC1)CCN(Cc1cccs1)c1ccccc1O2,?,i,i,-4%,?,.,.,.
Cc1cc(NC(=O)c2ccc(CN3CC[C@H](O)C3)cc2)ccc1F,?,2%[11.5 µM],0.89µM*,10µM*,?,?,?,2µM*
COc1cccc(-n2cnc3c(N/N=C/c4ccncc4)ncnc32)c1,.,.,.,.,.,24%,14%,?
N#Cc1c(-n2ncnc2-c2cccc(Br)c2)sc2c1CCCCC2,.,.,.,.,.,31%,?,3.1µM*
Cc1ccc(NC(=O)Nc2ccc(C)n(CC(=O)Nc3ccc(C)c(C)c3)c2=O)cc1,i,-9%,?,4%,-12%,.,.,.
COc1ccc(OC)c(-c2nc3ccc(OC)cc3s2)c1,.,.,.,.,.,21%,14%,?
CCOC(=O)[C@@H]1[C@@H](O)C(=O)N(Cc2ccccc2)C12CCN(C(=O)CCc1ccccc1)CC2,?,.,.,.,-19%,.,.,.
O=C(NCCC1CCN(C(=O)Nc2cc(F)cc(F)c2)CC1)c1ccc(F)cc1,?,1%,14µM*,-22%,?,17%,11%,-18%
COc1ccc(-c2ccc3c(c2)C(=O)N2CC[C@H](NC(=O)c4cccc(F)c4)[C@H]2C(=O)N3)cc1,?,2%,11µM*,-3%,?,17%,11%,?
CCCNc1cc(N2CCC(CCC(=O)Nc3ccc4c(c3)OCCO4)CC2)ncn1,-19%,i,11µM*,?,-26%,28%,?,9.9µM*
COc1ccc(C(=O)N[C@@H]2CN(C(=O)Nc3ccc(OC(F)(F)F)cc3)CCC[C@H]2O)cc1,45µM*,?,8.9µM*,?,40µM*,16%,12%,?

# Screening results from PubChem.
